PAFAH1B3 FP inh = PAFAH1B3 enzyme inhibitors, primary screen, biochemical, fluorescence polarization, human; recombinant PAFAH1B3, FP-rhodamine probe; inhibition, % at 3.39 µM; 340,000 tested, 0.28% active; AID 492972, 2010;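 active means inhibition above the screen-wide average of all tested compounds plus 3 SD, cut at about 25% in these data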;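 further: 0% = enzyme with DMSO only and 100% = wells lacking PAFAH1B3 protein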
Fam108B counter = mouse Fam108B serine hydrolase inhibitors, primary screen, counter-screen for RBBP9 inhibitor project, biochemical, fluorescence polarization. recombinant Fam108B, FP-Rh probe fluorescence polarization. 300,000 tested, 0.33% active. inhibition, % at 9.51 µM. AID 1947, 2009;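 active means inhibition above the screen mean inhibition plus 3 SD, computed separately per campaign, cut at about 18% in these data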;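 further: inhibitors lower polarization as less probe binds the enzyme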
pPAFAH inh = pPAFAH enzyme inhibitors, primary screen, biochemical, fluorescence polarization, human; Platelet-activating factor acetylhydrolase (Homo sapiens), Q13093; recombinant pPAFAH, FP-rhodamine probe fluorescence polarization; inhibition, % at 3.39 µM; 330,000 tested, 1.5% active; AID 463082, 2010;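 active means inhibition above the mean inhibition across the screen plus 3 SD, cut at about 25% in these data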;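 further: inhibitors block binding of the rhodamine activity-based probe so polarization drops; 0% = enzyme with DMSO and 100% = wells lacking pPAFAH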
PME-1 inh = PME-1 inhibitors via competitive probe labeling, primary screen, biochemical, fluorescence polarization, FP-Rh probe, HTS | inhibition, % at 5.9 µM | recombinant PME-1 | Protein phosphatase methylesterase 1 (Homo sapiens), Q9Y570 | 320,000 tested, 0.53% active;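 active means inhibition above the campaign mean of all compounds plus 3 SD, cut at about 26% in these data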;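 further: competitive labeling of PME-1 active site by serine hydrolase directed probe; 0% = PME-1 with DMSO and 100% = wells lacking PME-1 enzyme; inhibitors block probe labeling so polarization falls and inhibition rises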
Target sequence (Q9Y570 whole entry, looked up): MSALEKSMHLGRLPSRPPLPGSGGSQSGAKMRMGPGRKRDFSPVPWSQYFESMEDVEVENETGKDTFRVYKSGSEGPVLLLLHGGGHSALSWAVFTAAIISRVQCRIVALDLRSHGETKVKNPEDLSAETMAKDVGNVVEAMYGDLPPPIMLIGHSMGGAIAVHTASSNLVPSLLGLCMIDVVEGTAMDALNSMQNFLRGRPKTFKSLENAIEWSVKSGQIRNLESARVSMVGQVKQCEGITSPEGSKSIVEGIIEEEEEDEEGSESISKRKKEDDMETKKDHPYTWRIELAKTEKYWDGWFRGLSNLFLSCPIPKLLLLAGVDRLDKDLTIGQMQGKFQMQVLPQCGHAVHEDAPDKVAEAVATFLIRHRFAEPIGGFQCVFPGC
PAFAH2 FP inh = PAFAH2 enzyme inhibitors, primary screen, biochemical, fluorescence polarization, human | AID 492956, 2010 | Platelet-activating factor acetylhydrolase 2, cytoplasmic (Homo sapiens), Q99487 | inhibition, % at 3.39 µM | 340,000 tested, 0.99% active | recombinant PAFAH2, FP-rhodamine activity probe;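 active means inhibition above the mean over all tested compounds plus 3 SD, cut at about 30% in these data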;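 further: inhibitors block probe labeling of enzyme so polarization drops; 0% = enzyme with DMSO and 100% = wells lacking PAFAH2 protein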
PAFAH1B2 FP inh = PAFAH1B2 enzyme inhibitors, primary screen, biochemical, fluorescence polarization, human. recombinant PAFAH1B2, FP-rhodamine activity probe. inhibition, % at 3.39 µM. Platelet-activating factor acetylhydrolase IB subunit alpha2 (Homo sapiens), P68402. 340,000 tested, 1.2% active. AID 492953, 2010;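 active means inhibition above the mean of all tested compounds plus 3 SD, cut at about 24% in these data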;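 further: 0% = enzyme with DMSO and 100% = wells lacking PAFAH1B2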
* hit, by the source's call; . = no result shown. A selection: hits, their analogues and other compounds. The true share with any hit is near 2.8%.

SMILES	PAFAH1B3 FP inh	Fam108B counter	pPAFAH inh	PME-1 inh	PAFAH2 FP inh	PAFAH1B2 FP inh
CCOC(=O)C1=C(C)Nc2ccccc2N/C1=N\S(=O)(=O)c1cccc(Cl)c1	2	.	2	26*	0	1
N=c1sccn1CC(=O)Nc1cc(S(=O)(=O)N2CCCC2)ccc1Cl	3	-1	3	4	0	3
COc1ccc(NC(=O)CC23CC4CC(CC(Br)(C4)C2)C3)c(OC)c1	5	-4	3	-7	1	13
O=C1N/C(=N/O)S/C1=C/c1cccc([N+](=O)[O-])c1	5	2	1	1	10	5
CC1CCCCC12NC(=O)N(CC(=O)N1CCN(Cc3ccc(C#N)cc3)CC1)C2=O (stereo not drawn)	6	.	2	-1	0	1
S=c1[nH]nc(-c2cc(-c3ccccc3)n[nH]2)n1/N=C/C=C/c1ccco1	.	6	26*	9	.	.
Cc1ccc(C23CCC(=O)N2C(C(=O)O)CS3)c(C)c1 (stereo not drawn)	-3	1	6	3	4	6
CCOc1ccc(S(=O)(=O)Nc2ccn(C)n2)cc1	6	.	-1	4	-5	1
O=[N+]([O-])c1cc(S(=O)(=O)N2CCCCCC2)ccc1F	-18	-3	1	-5	17	29*
COc1cccc2c1C(=O)c1c(O)c3c(c(O)c1C2=O)C[C@@](O)(C(=O)CO)C[C@@H]3OC1CC(N)C(O)C(C)O1 (stereo partly drawn)	52*	.	.	.	54*	52*
CCc1nn(CC(=O)NCCCN2CCOCC2)c(=O)c2cc3cc(F)ccc3n12	-2	0	6	3	-2	-2
O=C(N[C@@H](Cc1ccc(Br)cc1)C(=O)O)OCC1c2ccccc2-c2ccccc21	-2	-12	14	4	6	70*
O=C(O)CN1C(=O)/C(=C\c2cccc(OCc3ccc(Cl)cc3)c2)SC1=S	11	-1	0	7	5	62*
COC(=O)C1=C(CSc2nc3c(cc2C#N)CN(C)CC3)OC(N)=C(C#N)C1c1ccc(F)cc1 (stereo not drawn)	16	5	26*	3	13	10
Cc1ccc(CNn2cnnc2SCc2ccc(F)cc2)cc1	8	-3	4	7	4	28*
CC1(C)CC(=O)C2=C(C1)N1C(=C(C#N)C2c2ccc(Cl)cc2)N=C(N)c2ccccc21 (stereo not drawn)	9	1	-6	31*	5	5
O=C(c1cnn2c(C(F)F)cc(-c3ccccc3)nc12)N1CCCc2ccccc21	4	-1	-4	-7	-10	3
O=C(CCl)N1c2ccccc2Oc2ccc3ccccc3c21	30*	.	.	.	30*	24
CC1(C)CC(NC(=O)C2CCC(=O)N(Cc3ccccc3F)C2)CC(C)(C)C1 (stereo not drawn)	15	.	.	.	3	28*
O=C(Nc1ccc(NS(=O)(=O)c2ccccc2)cc1)c1ccccc1	-5	-1	34*	-5	10	10
CC(=O)CCc1ccc(Oc2nc(-c3cccnc3)nc3ccccc23)cc1	3	-3	25*	1	3	2
COC(=O)c1ccc(Sc2ccccc2NS(=O)(=O)c2ccc(C)cc2)nc1	5	-3	2	29*	-2	4
O=C(COc1ccccc1[N+](=O)[O-])N/N=C/c1ccc(O)c([N+](=O)[O-])c1	-2	-8	2	1	8	4
COc1ccc(NS(=O)(=O)c2cccc(C(=O)NNC(=O)c3ccccc3O)c2)cc1	9	1	15	-4	4	1
CC1CCCC(C)N1C(=O)c1cc(-c2ccc3c(c2)OCO3)on1 (stereo not drawn)	-1	2	6	3	-4	1
N#C/C(=C\c1ccc(N2CCOCC2)o1)C(=O)NC1CCCCC1	3	3	-2	-6	2	24*
